Source: PubChem
Hits are enriched below; roughly 19% of the tested compounds scored in any of these assays.
RORgamma inh: qHTS for inhibitors of ROR gamma transcriptional activity; Nuclear receptor ROR-gamma (Mus musculus), P51450; Drosophila S2 Gal4-RORgamma UAS-luciferase reporter, 20 h; Potency, µM (doses to about 53.6 µM), hits mostly inhibitors; actives 5.4% (n = 310,000); note: nearly all actives have a fitted effect of over 60% in size
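Luciferase reporter read in Schneider cells carrying Gal4-RORγ (mouse) and UAS-Photinus luciferase; cells given compound 1 h before 700 uM copper sulfate induction, then incubated 20 h at ambient temperature.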
TDP1 inh: qHTS Assay for Inhibitors of Tyrosyl-DNA Phosphodiesterase (TDP1) | Tyrosyl-DNA phosphodiesterase 1 (Homo sapiens), Q9NUW8 | Potency, µM (highest dose often 130 µM), most hits filed as inhibitors | AID 485290, 2010 | actives 0.28% (n = 350,000) | recombinant TDP1, AlphaScreen DNA substrate cleavage; note: nearly all actives have a fitted effect of over 40% in size
Target sequence (Q9NUW8 whole entry, looked up): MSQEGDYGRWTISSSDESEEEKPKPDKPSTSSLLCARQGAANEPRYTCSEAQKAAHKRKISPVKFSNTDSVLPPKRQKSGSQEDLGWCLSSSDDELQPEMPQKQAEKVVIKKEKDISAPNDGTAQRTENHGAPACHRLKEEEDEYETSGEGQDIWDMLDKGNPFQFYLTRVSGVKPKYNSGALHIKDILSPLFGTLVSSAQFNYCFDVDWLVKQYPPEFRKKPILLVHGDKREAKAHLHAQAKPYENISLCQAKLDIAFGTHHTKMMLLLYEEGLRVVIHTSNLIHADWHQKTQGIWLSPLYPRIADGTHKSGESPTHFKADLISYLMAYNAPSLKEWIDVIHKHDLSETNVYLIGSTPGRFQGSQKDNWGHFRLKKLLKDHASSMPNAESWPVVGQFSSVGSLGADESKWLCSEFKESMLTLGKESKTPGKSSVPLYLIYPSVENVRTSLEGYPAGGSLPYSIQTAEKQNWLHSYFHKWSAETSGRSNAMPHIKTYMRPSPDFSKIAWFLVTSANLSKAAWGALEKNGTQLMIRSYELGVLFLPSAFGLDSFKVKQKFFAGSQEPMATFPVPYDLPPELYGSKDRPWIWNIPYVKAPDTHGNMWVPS
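Enzyme-compound mixtures sat 15 min at room temperature, followed by a 5 min reaction with 15 nM final substrate and 10 min with AlphaScreen beads. Recombinant human Tdp1 was used at 1 nM final.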
TDP1 cell CPT: qHTS for Inhibitors of human tyrosyl-DNA phosphodiesterase 1 (TDP1): qHTS in cells in presence of CPT; chicken DT40 Tdp1-/-;hTDP1 cells + 20 nM CPT, ATP luminescence, 48 h; Potency, µM (highest dose often 46.2 µM), hits mostly inhibitors; actives 12% (n = 420,000); note: nearly all actives have a fitted effect of over 55% in size
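Chicken DT40 Tdp1-/- cells stably complemented with human TDP1 were seeded at 400 cells/well in medium containing 20 nM camptothecin, exposed to pin-transferred compounds, and grown at 37 °C for at least 48 hr. Viability was read as ATP luminescence.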
DT40 TDP1 no CPT: qHTS for Inhibitors of human tyrosyl-DNA phosphodiesterase 1 (TDP1): qHTS in cells in absence of CPT. DT40 Tdp1-/- hTDP1 cells, no CPT, ATP luminescence, 48 h. Potency, µM (highest dose often 46.2 µM), actives largely listed as inhibitors. AID 686978, 2013. actives 15% (n = 420,000); note: nearly all actives have a fitted effect of over 55% in size
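Compound effects on proliferation are scored in DT40 Tdp1-/-;hTDP1 cells in the absence of CPT. ATP levels (CellTiter-Glo luminescence) are recorded after a ≥48 hr, 37 °C incubation.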
Gal4-VP16 FLuc: VP16 counterscreen qHTS for inhibitors of ROR gamma transcriptional activity | Drosophila S2 Gal4-VP16 UAS-luciferase, luminescence, 20 h | Potency, µM (doses to about 53.6 µM), hits mostly inhibitors | actives 3.5% (n = 310,000);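 note: Gal4-VP16 expression switched on by copper sulfate through the metallothionein promoter; nearly all actives have a fitted effect of over 50% in size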
A number is an active result; 0 = inactive; ? = inconclusive; - = not tested or not shown; [ ] = remark or other dose. Calls come from the whole dose curve; as a rule, active = well fitted curve in the direction sought with a large enough effect; inconclusive = small, poorly fitted or top-dose-only effect, or another doubt; inactive = no such curve, though single readings can be large; an effect the other way counts as inactive or inconclusive.

SMILES	RORgamma inh	TDP1 inh	TDP1 cell CPT	DT40 TDP1 no CPT	Gal4-VP16 FLuc
COc1ccc(CN(C(=O)c2snc(C(N)=O)c2N)C(C)C(=O)NCc2ccc(F)cc2)cc1 (stereo not drawn)	0	0	0	?	0
CC(C)(C)S(=O)(=O)/C(C#N)=C/Nc1ccccn1	0	0	0	0	0
COC(=O)c1ccccc1NC(=O)/C=C/c1cc(OC)c(OC)c(OC)c1	0	0	21µM	21µM	0
O=C(NCC1CCCO1)c1ccccc1-c1nc(-c2ccc(Cl)cc2)no1 (stereo not drawn)	?	0	18µM	18µM	0
O=C(COc1ccc(F)cc1)OCCN1CCOCC1	0	0	0	0	0
Clc1ccc(C2=Nn3c(nnc3-c3cc(-c4ccccc4)n[nH]3)SC2)cc1	?	0	?	18µM	0[0.365 µM]
CC(=O)c1ccc(NC(=O)Nc2sc3nc4n(c(=O)c3c2C)CCC(C)CC4)cc1 (stereo not drawn)	-	0	5.8µM	8.2µM	-
COCc1c(C(=O)NCC2COc3ccccc3O2)oc2ccccc12 (stereo not drawn)	-	0	?	0	-
COc1cc([C@H]2c3[nH]c4ccccc4c3C[C@H]3C(=O)N4[C@@H](c5cc(OC)c(OC)c(OC)c5)c5[nH]c6ccccc6c5C[C@H]4C(=O)N23)cc(OC)c1OC	?	0	4.6µM	2.9µM	10µM
O=C(CN1C(=O)c2ccccc2S1(=O)=O)c1ccccc1Cl	8.91µM	0	-	-	?
Cc1ccc(-n2nnnc2SCC(=O)Nc2ccccc2N2CCCCC2)cc1C	0	0	?	18µM	0
Cc1cccc(-c2nc(C#N)c(N3CCCCCC3)o2)c1	0	0	29µM	?	0
C=CCOc1ccc(CN(C)CC(O)COc2ccc(CCC(C)=O)cc2)cc1 (stereo not drawn)	0	0	?	16.4µM	0
O=C(NCc1ccccc1)C1C(c2ccc3c(c2)OCO3)=Nc2ccccc2N1C(=O)c1ccccc1 (stereo not drawn)	-	-	23µM	15µM	-
CN(C(=O)c1ccc(NC(=O)Cc2cccc(NC(=O)C3CCN(C(=O)C4CCCCC4)CC3)c2)cc1)C1CC1	-	-	0	?	-
Cc1cccc(N2CCN(C(=O)CCCn3c(=S)[nH]c4cc5c(cc4c3=O)OCO5)CC2)c1C	3.16µM	0	?	?	4.47µM
CCOC(=O)C1=C(C)N=c2s/c(=C/c3ccco3)c(=O)n2C1c1cccc(OC)c1 (stereo not drawn)	0	0	?	23µM	0
COc1ccccc1CNC(=O)CSCc1cnn(-c2ccccc2)c1-n1cccc1	0	0	?	16.4µM	0
CCOc1ccc(/C=C2\SC(=S)NC2=O)cc1OC	?	0	?	?	?
CC(C)COc1ccc(Cc2cnc(N)nc2N)cc1	0	0	?	?	0
Cc1ccc(CC(=O)Nc2nnc(-c3ccc(F)cc3)o2)c(C)c1	2.51µM	0	?	16.4µM	3.16µM
CCCn1c(-c2cccc(F)c2)nc2c1c(=O)[nH]c(=O)n2Cc1ccccc1	0	0[0.0935 µM]	0	0	0
O=C(CCN1CCN(c2ccccc2)CC1)NNC(=S)Nc1ccccc1Cl	8.91µM	0	0	0	0
CC(/C=C1\NC(=S)NC1=O)=C\c1ccccc1	?	0	?	?	?
CCc1ccc(NC(=O)C2CCN(S(=O)(=O)c3c(C)noc3/C=C/N(C)C)CC2)cc1	0	0	?	9.2µM	0
SMILES	RORgamma inh	TDP1 inh	TDP1 cell CPT	DT40 TDP1 no CPT	Gal4-VP16 FLuc
COC(=O)C1Cc2ccccc2CN1C(=O)CCl (stereo not drawn)	0	0	14.6µM	14.6µM	0
COC(=O)c1ccc(-c2noc(CN(Cc3ccncc3)CC3CCCO3)n2)cc1 (stereo not drawn)	0	0	0	0	0
Cc1ccc2oc(-c3ccc(NC(=O)c4cccnc4)cc3)nc2c1	0	0	?	20.6µM	0
COc1ccc(/C=C/C(=O)NCC(=O)N/N=C/c2cc(Br)ccc2OC)cc1	0	0	0	0	0
Cc1ccc(Sc2ccc([N+](=O)[O-])cc2[N+](=O)[O-])nc1	0	0	2.6µM	2.9µM	?
CCCCc1ccc(C2C3=C(CC(C)(C)CC3=O)NC3=C2C(=O)c2ccccc23)cc1 (stereo not drawn)	0	0	?	?	0
CO/N=C/c1ccc(Oc2ccc([N+](=O)[O-])cc2[N+](=O)[O-])c(OC)c1	0	0	?	16.4µM	0
Cc1ccc(-c2csc3ncnc(N4CCN(c5ccccc5O)CC4)c23)cc1	0	0	?	14.6µM	0
COc1ccc(CN(Cc2ccccc2)C(C)=O)cc1COc1ccc(NC(C)=O)cc1	-	0	?	11µM	-
C/C(=N\NC(=O)CCC(=O)O)c1c(-c2ccccc2)c2cc(Br)ccc2[nH]c1=O	0	-	0	0	0
Cc1ccc(C(=O)Nc2ccc3ncccc3c2)cc1	14µM	-	0	?	11µM
O=c1n(Cc2ccc(Cl)cc2)nc2n1-c1ccccc1OC2	-	0	0	0	-
COCCn1c(C)cc(O)c(C(c2ccccc2)N2CCN(c3ccc(F)cc3)CC2)c1=O (stereo not drawn)	-	0	0	?	-
COc1ccc(C(=O)N2CCN(C3CCCCC3)CC2)c(OC)c1	0	0	0	0	0
O=S(=O)(Nc1ncccn1)c1cc(Cl)ccc1Cl	0	-	0	0	0
CC(C)Oc1ccc(S(=O)(=O)N2CCOCC2)cc1NC(=O)C1COc2ccccc2O1 (stereo not drawn)	-	0	20.6µM	18.4µM	-
CCC(=O)N1CCC1(C)C(=O)Nc1cccc2c1CCCC2 (stereo not drawn)	-	-	0	0	-
O=C(CCNC(=O)C1CCN(S(=O)(=O)c2ccccc2)CC1)NCc1cccc(Cl)c1	0	0	0	?	0
Fc1ccccc1N1CCN(CC2CC3C=CC2C3)CC1 (stereo not drawn)	0	0	?	?	0
Cc1ccc(CNc2ncnc3ccc(-c4ccc5c(c4)OCO5)cc23)o1	-	0	-	-	-
O=C(Nc1cc(Sc2ccccn2)cc([N+](=O)[O-])c1)c1ccc([N+](=O)[O-])cc1	0	0	?	2.06µM	0
Nc1ncc(-c2ccccc2)n1CC1CCCO1 (stereo not drawn)	13µM	0	?	18µM	?
COC(=O)c1ccccc1NC(=O)c1ccc(-c2nc(COc3ccccc3)c(C)o2)cc1	-	0	0	0	-
O=C(O)c1nc(-c2ccccc2)n(-c2ccccc2)n1	0	0	0	0	0
O=C(Nc1nnc(-c2cccs2)s1)C1CC1	?	0	0	0	0
O=S(=O)(c1cccc(F)c1)N1CCN(c2ncnc3scc(-c4ccc(F)cc4)c23)CC1	-	0	15µM	12µM	-
CC(OC(=O)c1ccncc1)C(=O)Nc1cccc([N+](=O)[O-])c1 (stereo not drawn)	0	0	0	0	0
O=[N+]([O-])c1ccccc1OCCN1CCOCC1	0	-	0	0	0
N#Cc1c(N)sc(=S)c2c1CCN(Cc1ccccc1)C2	0	0	-	-	0
COc1ccc(CCNc2cc(N3CCN(C(=O)c4ccc(C)cc4)CC3)ccc2[N+](=O)[O-])cc1OC	?	0	-	-	0
